We go through 38 molecules from PubChem BioAssay (EPA / NIEHS).

The source made the active and inactive calls. The calls were made as follows: active = hit-call score of the fitted dose curve at least 0.9, where 1 is the maximum; inactive = score below 0.9.

Sequence of Retinoic acid receptor alpha (Homo sapiens) (P10276 whole entry, looked up): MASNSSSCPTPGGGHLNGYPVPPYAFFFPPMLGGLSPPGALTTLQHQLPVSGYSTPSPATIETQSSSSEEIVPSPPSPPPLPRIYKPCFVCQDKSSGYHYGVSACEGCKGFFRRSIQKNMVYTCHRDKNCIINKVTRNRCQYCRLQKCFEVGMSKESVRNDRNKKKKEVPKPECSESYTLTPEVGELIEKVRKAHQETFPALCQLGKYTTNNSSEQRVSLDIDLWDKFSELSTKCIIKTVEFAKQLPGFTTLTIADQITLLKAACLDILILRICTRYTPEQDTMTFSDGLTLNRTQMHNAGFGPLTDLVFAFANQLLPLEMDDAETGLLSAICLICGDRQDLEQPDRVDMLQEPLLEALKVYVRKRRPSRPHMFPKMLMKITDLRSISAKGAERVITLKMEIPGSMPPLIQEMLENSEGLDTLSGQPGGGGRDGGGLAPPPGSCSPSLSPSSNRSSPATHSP

The target in the assay is Retinoic acid receptor alpha (Homo sapiens) (UniProt P10276). Nature of the assay: ATG_DR5_RAR_CIS: Attagene CIS-FACTORIAL HepG2 Assay for human Retinoic Acid Receptor Alpha (RARE), DR5 submotif (AID 2282934).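 As to AC50: reporter responds to endogenous RAR alpha beta and gamma in HepG2 not RARA alone.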 The following applies: HepG2 Attagene cis-factorial RARE DR5 reporter, mRNA; actives raise or lower the signal. The method in brief:
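Reporter transcripts from a DR5-regulated unit, measured via RT-PCR plus capillary electrophoresis, reflect endogenous RAR activity in transiently transfected human HepG2 liver cells. Exposure lasted 24 h; gain or loss of signal scored against DMSO.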
For the molecule `CCOC(=O)CC(C)O` (stereo not drawn), the molecule was classed as inactive.
With `CCCC(=O)OCCc1ccccc1`, the result was inactive.
Same read-out and setting: to `CC1(C)O[C@@H]2[C@@H](CO[C@@]3(COS(N)(=O)=O)OC(C)(C)O[C@@H]23)O1` belongs “inactive”.
Same read-out and setting: in the case of `[Cl][Au]([Cl])[Cl]` it was “inactive”.
As for `CCCCCC(C=O)=Cc1ccccc1`, the molecule was classed as inactive.
The same measure, in the same setting: to `C=CC(C)C#N` (stereo not drawn) belongs “inactive”; to `C[C@H]1O[C@@H](O[C@H]2[C@@H](O)C[C@H](O[C@H]3[C@@H](O)C[C@H](O[C@H]4CC[C@@]5(C)[C@H](CC[C@@H]6[C@@H]5C[C@@H](O)[C@]5(C)[C@@H](C7=CC(=O)OC7)CC[C@]65O)C4)O[C@@H]3C)O[C@@H]2C)C[C@H](O)[C@@H]1O`, “inactive”.
On the same count and under the same terms, in the case of `ClC(c1ccccc1)(c1ccccc1)c1ccccc1` it was “inactive”.
Still for that read-out and setting: in the case of `O=c1c(O)c(-c2ccc(O)cc2)oc2cc(O)cc(O)c12` it was “inactive”; in that of `CN1CCOCC1`, “inactive”; in that of `CC/C=C\CC/C=C/CO`, “inactive”.
As for `CS(=O)(=O)c1ccc(C2=C(c3ccccc3)C(=O)OC2)cc1`, the result was inactive.
The same measure, in the same setting: in the case of `CC1C2CC(CC2C2CCCC(O)C2)C1(C)C` (stereo not drawn) it was “inactive”; in that of `COC(=O)Nc1ccc(Cl)c(Cl)c1`, “inactive”.
On the same count and under the same terms, to `CC(O)C1CCCCC1` (stereo not drawn) belongs “inactive”.
As to `Oc1c(Cl)cc(Cl)c(Cl)c1Cc1c(O)c(Cl)cc(Cl)c1Cl`, the concentration at half-maximal activity (AC50) is 0.527 µM (active).
`N#Cc1ccc(CC(=O)c2cccc(C(F)(F)F)c2)cc1`: the result was inactive.
`COS(=O)(=O)O`: the outcome was inactive.
Same read-out and setting: to `CCCCCCOC(=O)CCC` belongs “inactive”; to `COC(C)(C)CCCC(C)CC=O` (stereo not drawn), “inactive”.
Turning to `CSCCC=O`, the AC50 is 25.5 µM (active).
Consider `Brc1ccc(Br)c(Br)c1`, for which the molecule was classed as inactive.
The same measure, in the same setting: to `Cc1cc(C)nc(NS(=O)(=O)c2ccc(N)cc2)n1` belongs “inactive”; to `CCOCCOCCOCC`, “inactive”; to `C=C1C[C@]23C[C@@]1(O)CC[C@H]2[C@@]12C=C[C@H](O)[C@@](C)(C(=O)O1)[C@H]2[C@@H]3C(=O)O`, “inactive”.
The same measure, in the same setting: to `OCc1cccc(Oc2ccccc2)c1` belongs “inactive”; to `C=CCN(CC=C)CC=C`, “inactive”; to `CC(C)(N=C=O)c1cccc(C(C)(C)N=C=O)c1`, “inactive”.
On the same count and under the same terms, to `C[Si]1(C)O[Si](C)(C)O[Si](C)(C)O1` belongs “inactive”; to `CCOc1ccccc1O`, “inactive”; to `Cc1cc(=O)oc2cc(N(C)C)ccc12`, “inactive”.
`CCCCOCC`: the molecule was called inactive.
`C1CCCCC1`: the molecule was classed as inactive.
The same measure, in the same setting: to `CC1=CC[C@@]23C[C@@H]1C(C)(C)[C@@H]2CC[C@H]3C` belongs “inactive”; to `O=C1NC2NC(=O)NC2N1` (stereo not drawn), “inactive”.
On the same count and under the same terms, to `Nc1ccc(NCCO)c([N+](=O)[O-])c1` belongs “inactive”.
Still for that read-out and setting: to `CC(C)(CO)[C@@H](O)C(=O)NCCC(=O)O` belongs “inactive”; to `C[Si](C)(C)O[Si](C)(C)C`, “inactive”.

The term AC50 denotes the concentration at which the activity in the assay is half-maximal.
